Measurements: PubChem BioAssay AID1159580 (chemical genetic matrix, 2015)
Several values for one entry are separate records, joined by “and”; a condition that tells them apart may be missing. Equal values may be shown once. Among all 5,500 compounds or so, about 2,000 (36%) were called active. About 18% were inconclusive and are not listed. No stated cut-off is given here; in the data, active means normalized growth mostly below about 0.91 (no sharp cut-off); inconclusive means no clear call, values can overlap the other calls; inactive means mostly above about 0.92. The list shows a part of the results.

Assay: chemical genetic growth profiling, strain panel (AID 1159580);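 further: tested at 20 µM; growth read once vehicle control cultures reached saturation at 30 °C; 1 = growth at the plate median or of vehicle wells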
Settings: growth OD

Measured: normalized growth

CC(C)(C)NCC(O)c1ccccc1Cl (stereo unspecified)
inactive: S. cerevisiae deletion strains, locus YJR075W, strain HOC1, stronger effect = lower value 1.01 and 1.04 | S. cerevisiae deletion strains, locus YKL009W, strain mrt4, stronger effect = lower value 0.96 | S. cerevisiae deletion strains, locus YKL068W, stronger effect = lower value 0.991 | S. cerevisiae deletion strains, locus YKL085W, strain MDH1 (second series), stronger effect = lower value 0.983 | S. cerevisiae deletion strains, locus YKL085W, strain MDH1, stronger effect = lower value 0.983 | S. cerevisiae deletion strains, locus YKL160W, strain elf1, stronger effect = lower value 1.02 | S. cerevisiae deletion strains, locus YKL190W, strain CNB1, stronger effect = lower value 0.995 | S. cerevisiae deletion strains, locus YKR001C, strain vps1, stronger effect = lower value 0.976 | S. cerevisiae deletion strains, locus YKR026C, strain gcn3, stronger effect = lower value 0.994 | S. cerevisiae deletion strains, locus YKR091W, strain srl3, stronger effect = lower value 0.997 | S. cerevisiae deletion strains, locus YLL001W, strain dnm1, stronger effect = lower value 1 | S. cerevisiae deletion strains, locus YLL026W, stronger effect = lower value 0.983 | S. cerevisiae deletion strains, locus YLL041C, strain sdh2, stronger effect = lower value 0.997 | S. cerevisiae deletion strains, locus YLR027C, strain aat2, stronger effect = lower value 0.992 | S. cerevisiae deletion strains, locus YLR039C, strain RIC1, stronger effect = lower value 0.923 | S. cerevisiae deletion strains, locus YLR058C, strain SHM2, stronger effect = lower value 0.975 | S. cerevisiae deletion strains, locus YLR102C, strain apc9, stronger effect = lower value 0.986 | S. cerevisiae deletion strains, locus YLR113W, strain HOG1, stronger effect = lower value 1.01 | S. cerevisiae deletion strains, locus YLR221C, strain rsa3, stronger effect = lower value 1.01 | S. cerevisiae deletion strains, locus YLR258W, strain gsy2, stronger effect = lower value 0.974 | S. cerevisiae deletion strains, locus YLR262C, strain YPT6 (second series), stronger effect = lower value 0.997 | S. cerevisiae deletion strains, locus YLR262C, strain YPT6, stronger effect = lower value 0.887 | S. cerevisiae deletion strains, locus YLR268W, strain sec22, stronger effect = lower value 1.09 | S. cerevisiae deletion strains, locus YLR320W, strain mms22, stronger effect = lower value 0.981 | S. cerevisiae deletion strains, locus YLR330W, strain CHS5, stronger effect = lower value 0.992 | S. cerevisiae deletion strains, locus YLR342W, strain FKS1 (second series), stronger effect = lower value 0.967 | S. cerevisiae deletion strains, locus YLR342W, strain FKS1, stronger effect = lower value 0.999 | S. cerevisiae deletion strains, locus YLR357W, strain rsc2, stronger effect = lower value 0.982 | S. cerevisiae deletion strains, locus YLR370C, strain arc18, stronger effect = lower value 0.997 | S. cerevisiae deletion strains, locus YLR371W, strain rom2, stronger effect = lower value 0.982 | S. cerevisiae deletion strains, locus YLR384C, strain iki3, stronger effect = lower value 0.989 | S. cerevisiae deletion strains, locus YLR418C, strain cdc73, stronger effect = lower value 0.993 | S. cerevisiae deletion strains, locus YML016C, strain PPZ1, stronger effect = lower value 0.99 | S. cerevisiae deletion strains, locus YML032C, strain rad52, stronger effect = lower value 1.02 | S. cerevisiae deletion strains, locus YML120C, strain ndi1, stronger effect = lower value 1.01 | S. cerevisiae deletion strains, locus YML124C, strain tub3, stronger effect = lower value 0.984 | S. cerevisiae deletion strains, locus YMR058W, strain fet3, stronger effect = lower value 0.997 | S. cerevisiae deletion strains, locus YMR078C, strain ctf18, stronger effect = lower value 0.982 | S. cerevisiae deletion strains, locus YMR125W, strain sto1, stronger effect = lower value 0.962 | S. cerevisiae deletion strains, locus YMR129W, stronger effect = lower value 0.967 | S. cerevisiae deletion strains, locus YMR205C, strain PFK2, stronger effect = lower value 0.951 | S. cerevisiae deletion strains, locus YMR223W, strain ubp8, stronger effect = lower value 0.96 | S. cerevisiae deletion strains, locus YMR231W, strain pep5, stronger effect = lower value 0.998 | S. cerevisiae deletion strains, locus YMR263W, strain SAP30, stronger effect = lower value 0.993 and 0.995 | S. cerevisiae deletion strains, locus YMR307W, strain GAS1, stronger effect = lower value 0.994 and 0.992 | S. cerevisiae deletion strains, locus YNL067W, strain RPL9B, stronger effect = lower value 1.02 | S. cerevisiae deletion strains, locus YNL071W, strain lat1, stronger effect = lower value 1 | S. cerevisiae deletion strains, locus YNL128W, strain TEP1, stronger effect = lower value 0.962 | S. cerevisiae deletion strains, locus YNL153C, strain GIM3, stronger effect = lower value 1.01 | S. cerevisiae deletion strains, locus YNL175C, strain NOP13, stronger effect = lower value 1.02 | S. cerevisiae deletion strains, locus YNL183C, strain NPR1, stronger effect = lower value 0.939 | S. cerevisiae deletion strains, locus YNL197C, strain WHI3, stronger effect = lower value 0.981 | S. cerevisiae deletion strains, locus YNL209W, strain ssb2, stronger effect = lower value 1 | S. cerevisiae deletion strains, locus YNL224C, strain SQS1, stronger effect = lower value 1.01 | S. cerevisiae deletion strains, locus YNL233W, strain BNI4, stronger effect = lower value 1.02 | S. cerevisiae deletion strains, locus YNL248C, strain rpa49, stronger effect = lower value 1.02 | S. cerevisiae deletion strains, locus YNL250W, strain rad50, stronger effect = lower value 0.976 | S. cerevisiae deletion strains, locus YNL271C, strain bni1, stronger effect = lower value 0.987 | S. cerevisiae deletion strains, locus YNL298W, strain CLA4, stronger effect = lower value 0.975 | S. cerevisiae deletion strains, locus YNL307C, strain MCK1, stronger effect = lower value 0.992 | S. cerevisiae deletion strains, locus YNL322C, strain KRE1 (second series), stronger effect = lower value 0.989 | S. cerevisiae deletion strains, locus YNL322C, strain KRE1, stronger effect = lower value 0.996 and 1 | S. cerevisiae deletion strains, locus YNR049C, strain mso1, stronger effect = lower value 0.994 | S. cerevisiae deletion strains, locus YNR052C, strain pop2, stronger effect = lower value 0.985 | S. cerevisiae deletion strains, locus YOL006C, strain TOP1, stronger effect = lower value 1.03 | S. cerevisiae deletion strains, locus YOL012C, strain htz1 0.982 | S. cerevisiae deletion strains, locus YOL147C, strain pex11, stronger effect = lower value 0.992 | S. cerevisiae deletion strains, locus YOR001W, strain rrp6, stronger effect = lower value 0.996 | S. cerevisiae deletion strains, locus YOR061W, strain CKA2, stronger effect = lower value 0.969 | S. cerevisiae deletion strains, locus YOR069W, strain VPS5, stronger effect = lower value 0.991 | S. cerevisiae deletion strains, locus YOR070C, strain gyp1, stronger effect = lower value 0.992 | S. cerevisiae deletion strains, locus YOR080W, strain dia2, stronger effect = lower value 0.974 | S. cerevisiae deletion strains, locus YOR083W, strain WHI5 (second series), stronger effect = lower value 1.02 | S. cerevisiae deletion strains, locus YOR083W, strain WHI5, stronger effect = lower value 1.01 | S. cerevisiae deletion strains, locus YOR106W, strain vam3, stronger effect = lower value 1.01 | S. cerevisiae deletion strains, locus YOR136W, strain idh2, stronger effect = lower value 0.983 | S. cerevisiae deletion strains, locus YOR144C, strain elg1, stronger effect = lower value 0.996 | S. cerevisiae deletion strains, locus YOR184W, strain ser1, stronger effect = lower value 0.98 | S. cerevisiae deletion strains, locus YOR231W, strain MKK1, stronger effect = lower value 0.99 | S. cerevisiae deletion strains, locus YOR265W, strain rbl2, stronger effect = lower value 0.99 | S. cerevisiae deletion strains, locus YOR270C, strain vph1, stronger effect = lower value 1.05 | S. cerevisiae deletion strains, locus YOR290C, strain snf2, stronger effect = lower value 0.956 | S. cerevisiae deletion strains, locus YOR316C, strain cot1, stronger effect = lower value 0.995 | S. cerevisiae deletion strains, locus YPL051W, strain arl3, stronger effect = lower value 0.999 | S. cerevisiae deletion strains, locus YPL055C, strain LGE1, stronger effect = lower value 0.989 and 1 | S. cerevisiae deletion strains, locus YPL078C, strain atp4, stronger effect = lower value 1.01 | S. cerevisiae deletion strains, locus YPL106C, strain sse1, stronger effect = lower value 0.944 | S. cerevisiae deletion strains, locus YPL240C, strain hsp82, stronger effect = lower value 0.994 | S. cerevisiae deletion strains, locus YPL241C, strain CIN2, stronger effect = lower value 0.984 and 1 | S. cerevisiae deletion strains, locus YPL256C, strain CLN2, stronger effect = lower value 0.984 | S. cerevisiae deletion strains, locus YPR119W, strain clb2, stronger effect = lower value 0.987 | S. cerevisiae deletion strains, locus YPR141C, strain kar3, stronger effect = lower value 0.982 | S. cerevisiae deletion strains, locus YPR163C, strain tif3, stronger effect = lower value 0.981 | S. cerevisiae deletion strains, locus YPR167C, strain met16, stronger effect = lower value 0.993 | S. cerevisiae deletion strains, strain wtn01, stronger effect = lower value 1.01 | S. cerevisiae strains, strain wild type, stronger effect = lower value 0.988
